Drawing on the supplement of paper PMC11150407, this text covers cell viability for 50 compounds.

Where a name gives a salt, the structure may show the parent alone. The campaign covered roughly 2,100 compounds. About 180 (8.6%) showed an effect of 50% or more. What follows is part of a selection rich in strong results, with near analogues and random picks from the rest.

The assay deals with MOLM1 and UCSD/AML1 (averaged). Briefly: cell viability relative to DMSO control (POC); higher = less growth inhibition. The following applies: 1 µM; 72 h. How it is done:
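Primary viability screen in the 3q26 EVI1-high AML cell lines MOLM1 and UCSD/AML1 (1.5e3 cells/well, 384-well), compounds at 1 uM for 72 h. ATP CellTiter-Glo read-out given as percent of viable cells over DMSO control (POC), averaged over duplicates. DMSO was the negative control and 5 uM etoposide the positive control. This mapping covers the MicroSource Spectrum and Selleck anticancer libraries (drug names).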
For orientation: cell viability means a read-out of living cells in per cent, often relative to untreated cells. Regarding `COc1ccc2c(=O)c(-c3cc4c(cc3OC)OCO4)coc2c1`, the cell viability was 99.7%.
With `COc1ccc(-c2c(O)c3c(OC)c4c(cc3oc2=O)OC(C)(C)C=C4)cc1`, the cell viability amounted to 93.5%.
With `CC[C@H](/C=C/[C@@H](C)[C@H]1CC[C@H]2[C@@H]3CC=C4C[C@@H](O)CC[C@]4(C)[C@H]3CC[C@]12C)C(C)C`, the cell viability was 107%.
As for `CC(C)=CCCC1(C)C=Cc2c(O)c3c(c(CC=C(C)C)c2O1)OC12C(=CCCC1C(C)(C)O[C@@]2(C/C=C(\C)C(=O)O)C(=O)O)C3=O` (stereo not given in full), the cell viability was 103%.
On to `CC(C)C1=CC2=CC[C@@H]3[C@](C)(CCC[C@@]3(C)C(=O)O)[C@H]2CC1`, for which the cell viability was 103%.
Turning to `CC(=O)O[C@H]1C[C@@H](OC(C)=O)C(C)(C)[C@@H]2C[C@@H](OC(C)=O)[C@]3(C)[C@H](CC[C@@]4(C)[C@H](c5ccoc5)OC(=O)[C@H]5O[C@@]534)[C@@]12C`, the cell viability stood at 83.3%.
On to `COc1ccc(-c2cc(=O)c3c(O)c(OC)c(O[C@@H]4O[C@H](CO[C@@H]5O[C@@H](C)[C@H](O)[C@@H](O)[C@H]5O)[C@@H](O)[C@H](O)[C@H]4O)cc3o2)cc1`, for which the cell viability came out at 101%.
Turning to `CC(C)C[C@H](NC(=O)[C@H](Cc1ccccc1)NC(=O)c1cnccn1)B(O)O` [Bortezomib (Velcade)], the cell viability came out at 0.861%.
For the compound `CC(C)C[C@H](NC(=O)[C@@H](O)[C@H](N)Cc1ccccc1)C(=O)O` [Ubenimex (Bestatin)], the cell viability is 66.5%.
Regarding `CSCCC(N)C(=O)NC(CC(C)C)C(=O)NC(Cc1ccccc1)C(=O)O` (stereo not given), the cell viability was 97.7%.
Then `COc1ccc(-c2cc(=O)c3c(OC)c(OC)c(OC)c(OC)c3o2)cc1OC`, with 75.6%; and `C[C@H]1COC2(CCN(c3nc(=O)c4cc(C(F)(F)F)cc([N+](=O)[O-])c4s3)CC2)O1` (racemic) [BTZ043 racemate], with 83.5%.
With `N=c1ccn2c(n1)O[C@H]1[C@H](O)[C@@H](CO)O[C@H]12`, the cell viability turned out to be 5.77%.
With `Nc1ccn([C@@H]2O[C@H](CO)[C@@H](O)C2(F)F)c(=O)n1` [Gemcitabine HCl (Gemzar)], the cell viability was 10.8%.
For the compound `Nc1ccn([C@@H]2O[C@H](CO)[C@@H](O)[C@@H]2O)c(=O)n1`, the cell viability was 8.69%.
On to `Nc1ccn([C@@H]2O[C@H](CO)[C@@H](O)C2(F)F)c(=O)n1` [Gemcitabine (Gemzar)], for which the cell viability worked out at 8.79%.
Consider `C[N+](C)(C)CCOP(=O)(O)OP(=O)([O-])OC[C@H]1O[C@@H](n2ccc(N)nc2=O)[C@H](O)[C@@H]1O`, for which the cell viability was 85.3%.
As for `NC(=O)c1ncn([C@@H]2O[C@H](CO)[C@@H](O)[C@H]2O)n1`, the cell viability was found to be 94.7%.
With `Nc1ccn([C@@H]2O[C@H](CO)[C@@H](O)[C@@H]2O)c(=O)n1` [Cytarabine], the cell viability was found to be 7.02%.
Take `NC(=O)c1ncn([C@@H]2O[C@H](CO)[C@@H](O)[C@H]2O)c1N`: the cell viability was determined as 119%.
As for `O=c1[nH]cnc2c1ncn2[C@@H]1O[C@H](CO)[C@@H](O)[C@H]1O`, the cell viability was determined as 109%.
Take `COC(=O)[C@H](OC(C)=O)[C@H]1C(C)(C)[C@H](OC(C)=O)[C@@H]2CC3=C4CC(=O)O[C@@H](c5ccoc5)[C@]4(C)CC[C@@H]3[C@@]1(C)C2=O`: the cell viability was determined as 94.8%.
For `COc1cc2c(cc1OC)C(=O)OC2`, the cell viability turned out to be 103%.
`COc1ccc2c(c1)OC[C@@H](Cc1ccc(OC)c(OC)c1)[C@H]2O`: the cell viability is 96.9%.
Then `CC(=O)O[C@@H]1CC2C(C)(C)C(=O)C3OC3[C@]2(C)C2CC[C@@]3(C)[C@H](c4ccoc4)OC(=O)C4OC43[C@@]21C` (stereo not given in full), with 95.3%; and `CC(C)c1c(O)ccc2c1CCC1[C@@](C)(C=O)CCC[C@]21C` (stereo not given in full), with 96.4%; and `C[C@@H]1CC[C@@]2(OC1)O[C@H]1C[C@H]3[C@@H]4CC[C@@H]5C[C@@H](O)CC[C@]5(C)[C@H]4CC[C@]3(C)[C@H]1[C@@H]2C`, with 97.4%.
Then `O=C(CC(=O)c1ccccc1)c1ccccc1`, with 80.9%; and `O=C(OOC(=O)c1ccccc1)c1ccccc1`, with 101%.
Under `CN(NC(=O)CC(=O)NN(C)C(=S)c1ccccc1)C(=S)c1ccccc1` [Elesclomol] stands 1.23%.
Turning to `CCCCCCCCCCCCCCCCCCOCC(O)CO` (stereo not given), the cell viability was 85%.
Consider `COc1ccc(-c2coc3cc(O)ccc3c2=O)cc1`, for which the cell viability worked out at 108%.
Consider `CC12CCCC(O)(C1)C1CC(C)(C)C1CC2` (stereo not drawn) [beta-CARYOPHYLLENE ALCOHOL], for which the cell viability turned out to be 111%.
For `CC(=O)OC1CCC23CC1(C)CCC2C(C)(C)CC3OC(C)=O` (stereo not given), the cell viability was 96.1%.
On to `COc1cc2ncnc(Nc3ccc(F)c(Cl)c3)c2cc1NC(=O)/C=C/CN1CCCCC1`, for which the cell viability amounted to 50.9%.
In the case of `CN(C)C/C=C/C(=O)Nc1cc2c(Nc3ccc(F)c(Cl)c3)ncnc2cc1O[C@H]1CCOC1` [Afatinib (BIBW2992)], the cell viability amounted to 52.9%.
Regarding `CCOc1cc2ncc(C#N)c(Nc3ccc(F)c(Cl)c3)c2cc1NC(=O)/C=C/CN(C)C` [Pelitinib (EKB-569)], the cell viability was 14.4%.
For the compound `CCOc1cc2ncc(C#N)c(Nc3ccc(OCc4ccccn4)c(Cl)c3)c2cc1NC(=O)/C=C/CN(C)C` [Neratinib (HKI-272)], the cell viability turned out to be 14.7%.
As for `COc1ccc2cc([C@H](C)CO)ccc2c1`, the cell viability is 103%.
`COC(=O)C[C@H]1C(C)(C)[C@@H](O)[C@@H]2CC3=C4C=C(OC)O[C@@H](c5ccoc5)[C@]4(C)CCC3[C@@]1(C)C2=O` (stereo partly drawn) [3-DEOXO-3beta-HYDROXYMEXICANOLIDE 16-ENOL ETHER]: the cell viability turned out to be 100%.
Then `CCOC(=O)C(Cc1ccc(O)cc1)NC(C)=O` (stereo not given), with 105%; and `C/C(=C\C(=O)Nc1ccccc1C(=O)O)c1ccc2ccccc2c1`, with 104%.
As for `COc1cc(C/C=C/c2ccccc2)c(OC)cc1O`, the cell viability stood at 93.6%.
Consider `COc1cc(O)c(C)c(O)c1`, for which the cell viability worked out at 106%.
`COc1ccc(C(=O)CC(=O)O)c2c1C=CC(C)(C)O2`: the cell viability worked out at 99.5%.
Consider `CC(C)=CCC/C(C)=C/CC/C(C)=C/CC/C(C)=C/CC/C(C)=C/CC/C(C)=C/CC/C(C)=C/CC/C(C)=C/CC/C(C)=C/CO`, for which the cell viability was found to be 83.6%.
Take `O=c1c(-c2ccc(O)cc2)coc2c([C@@H]3O[C@H](CO)[C@@H](O)[C@H](O)[C@H]3O)c(O)ccc12`: the cell viability is 120%.
In the case of `CNC(=O)c1cc(COc2nnc(Nc3ccc(Cl)cc3)c3ccoc23)ccn1` [Telatinib (BAY 57-9352)], the cell viability is 94.5%.
Under `Clc1ccc(Nc2nnc(Cc3ccncc3)c3ccccc23)cc1` [Vatalanib dihydrochloride (PTK787)] stands 44.6%; under `CN1CCCC(n2nc(Cc3ccc(Cl)cc3)c3ccccc3c2=O)CC1` (stereo not given), 101%.
